Source: PubChem BioAssay
NSD2 HMT inh = NSD2 (human) methyltransferase inhibition; O96028; NSD2 peptide methylation, AlphaScreen, 120 min; inhibition, % at 12.5 µM; actives 0.54% (n = 310,000); in the data active means inhibition above about 50%
CASP6 VEID inh = caspase-6 (human) enzyme inhibition; purified caspase-6, Z-VEID-R110 cleavage fluorescence; inhibition, % at 12.5 µM; actives 0.53% (n = 350,000);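 active means mean inhibition across replicates at least about 35%, with every replicate also reaching that limit, limit read from the data; inconclusive means only one of the two criteria met; inactive means neither criterion met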;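 further: 0% = median of neutral control wells and 100% = no fluorescence left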
CDK5 inh = blocks human CDK5/p35 kinase activity; Q00535+Q15078; Recombinant CDK5/p35, ADP-Glo luminescence, 60 min; inhibition, % at 10 µM; actives 0.01% (n = 330,000); AID 488839;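 active means highest replicate inhibition of at least 50% and at least 75% of replicates reaching 50%; inconclusive means only one of the two criteria met; inactive means both criteria failed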;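 further: plate controls were DMSO neutral control for no effect and GW8510 at 10 µM for full effect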
Target sequence (Q00535 whole entry, looked up): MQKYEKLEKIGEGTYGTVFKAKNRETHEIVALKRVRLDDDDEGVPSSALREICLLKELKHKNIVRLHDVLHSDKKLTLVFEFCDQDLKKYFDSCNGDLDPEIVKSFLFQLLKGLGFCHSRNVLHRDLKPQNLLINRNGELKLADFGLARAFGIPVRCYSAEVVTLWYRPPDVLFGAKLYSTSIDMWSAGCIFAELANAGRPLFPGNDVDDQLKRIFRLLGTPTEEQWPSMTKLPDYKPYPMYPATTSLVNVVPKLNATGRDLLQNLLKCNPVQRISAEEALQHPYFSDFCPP
Target sequence (Q15078 whole entry, looked up): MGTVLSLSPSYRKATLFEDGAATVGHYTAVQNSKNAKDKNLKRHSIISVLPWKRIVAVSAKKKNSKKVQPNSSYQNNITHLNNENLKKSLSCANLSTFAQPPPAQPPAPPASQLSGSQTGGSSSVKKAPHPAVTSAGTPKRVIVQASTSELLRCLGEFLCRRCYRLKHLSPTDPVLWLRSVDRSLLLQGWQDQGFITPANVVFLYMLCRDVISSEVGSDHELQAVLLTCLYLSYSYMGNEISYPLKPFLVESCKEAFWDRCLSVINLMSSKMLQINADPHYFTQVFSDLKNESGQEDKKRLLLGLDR
ALR inh = blocks human ALR sulfhydryl oxidase activity; P55789; purified ALR, DTT oxidation, H2O2 HRP-luminol luminescence; inhibition, % (concentration not given with the values); actives 3.8% (n = 290,000); AID 485317;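 active means mean replicate inhibition above about 79%, with every replicate also reaching it, limit read from the data; inconclusive means only one of the two criteria met; inactive means mean below limit and not every replicate reaching it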
SUMO Mot1 rescue = SUMOylation pathway inhibition by Mot1-301 growth rescue; actives 1% (n = 320,000); growth rescue, % at 18.8 µM; AID 2716; S. cerevisiae Mot1-301 growth rescue, ATP luminescence, 38.5C; percent above DMSO median, 100 means doubled;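 active means every valid replicate shows activation above 250% relative to neutral control wells; inactive means the rest, any valid replicate at or below 250%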;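 further: OY570 slx delta 5 strain wells were the positive control but not used for scaling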
Glyco luc inh = blocks N-linked glycosylation in D54 reporter cells | D54 ERlucT glycosylation luciferase reporter, 24 h; percent of 100 nM tunicamycin response | reporter increase, % at 12.5 µM | actives 0.23% (n = 360,000) | AID 588692;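 active means mean luciferase reporter signal, scaled so untreated is 0 and the glycosylation-blocking control 100, at or above a set limit in every replicate; inconclusive means mean reaches the limit but not every replicate does; inactive means mean below the limit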;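 further: luciferase carries N-glycosylation sites so blocking glycosylation raises the light; 0% = median of neutral control wells and 100% = median of 100 nM tunicamycin wells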
* hit, by the source's call; ? = inconclusive; . = no result shown. The list is not random: actives were taken first. Their share in the collection is about 3.9%.

SMILES	NSD2 HMT inh	CASP6 VEID inh	CDK5 inh	ALR inh	SUMO Mot1 rescue	Glyco luc inh
COc1cccc(CNC(=O)C2=Cc3cccc(OC)c3OC2)c1	-6	-1	0	96*	29	0
CN1CCN(C(=O)C[C@H]2CC[C@@H]3[C@H](COC[C@@H](O)CN3C(=O)C3CCOCC3)O2)CC1	.	1	.	.	.	.
COc1ccc(Cl)cc1C(=O)Nc1ccncc1	21	-4	2	-9	-13	1
N=C(N)SCc1ncccc1O	12	43*	-1	-1	-3	0
COc1cccc(NC(=O)N2C[C@H](O)COC[C@@H]3O[C@@H](CC(=O)N(C)C)CC[C@H]32)c1	.	-1	.	.	.	.
CCC(=O)N[C@@H]1CC[C@H](CC(=O)NCc2ccccc2OC)O[C@@H]1CO	.	4	.	.	.	.
CC(=O)n1nc(-c2ccncc2)nc1SCC(=O)Nc1cccc(Cl)c1	4	-2	2	.	7	1
Oc1sc(C=Nc2ccccc2)c2ccccc12	.	.	0	84*	1	-2
COc1ccc([Si](C)(C)[C@H]2[C@H](CCn3cc([C@H](O)c4ccccc4)nn3)O[C@@]3(C(=O)N(Cc4cccc(N5CCOC5=O)c4)c4ccccc43)[C@@H]2C)cc1	.	-1	.	.	.	.
O=C(c1ccccc1Br)N1CCc2c([nH]c3ccccc23)C1	9	-3	1	83*	-45	1
O=C(N[C@H]1CC[C@@H](CCNC(=O)C2CCOCC2)O[C@H]1CO)c1ccncc1	.	-2	.	.	.	.
COc1ccc(CCC(=O)N(C)CC(=O)Nc2ccc(N3CCOCC3)cc2)cc1	1	2	1	94*	-2	-1
CCOC(=O)CN1NC2(CCC(C)CC2)NC1=S (centres undefined)	0	.	3	-5	366	0
Cc1ccc(C2Cc3cc(O)c(O)cc3CN2)cc1 (centres undefined)	7	0	.	99*	-2	-5
CC(=O)NC1C(=O)N(CCN2CCOCC2)c2ccc(C)cc21 (centres undefined)	.	.	0	-8	208	0
CO[C@@H]1CN(C)C(=O)c2cc(NS(=O)(=O)c3cn(C)cn3)ccc2OC[C@H](C)N(CC2CC2)C[C@@H]1C	.	5	.	.	.	.
COC(=O)/C=C1\N/C(=N\c2nc(C)cc(C)n2)N(c2ccccc2)C1=O	-1	-1	.	97*	1	1
CCn1c(SCC(=O)N/N=C/c2ccc(O)c(OC)c2)nc2ccccc21	3	-1	-2	99*	-6	0
O=C1N[C@H]2CC=C[C@H]2N(Cc2cccs2)c2ccccc21	.	6	3	.	.	54*
COc1cc(/C=C/C(=O)O)ccc1O	.	0	-1	87*	18	1
CN(C)CC#Cc1ccc([C@H]2[C@H](CO)N3CCCCN(C(=O)C4CCCC4)C[C@@H]23)cc1	.	1	.	.	.	.
Cc1ccc(-c2c[nH]c(=S)n2-c2ccccc2)cc1	1	0	4	71	.	-1
CN(C)c1ccc(/C=N/NC(=O)CCCO)cc1	-3	-4	-1	96*	-9	1
N#Cc1c(SCC(=O)Nc2nccs2)sc2c(O)cc(=O)[nH]c12	32	82*	3	99*	7	2
CCC(=O)N(C)C[C@H]1Oc2cc(C#CC(C)C)ccc2S(=O)(=O)N([C@@H](C)CO)C[C@@H]1C	.	-2	.	.	.	.
SMILES	NSD2 HMT inh	CASP6 VEID inh	CDK5 inh	ALR inh	SUMO Mot1 rescue	Glyco luc inh
C[C@H](CO)N1C[C@H](C)[C@H](CN(C)Cc2ccc(C(=O)Nc3ccccc3N)cc2)Oc2ccc(NC(=O)Cn3cnnn3)cc2CC1=O	.	0	.	.	.	.
CCN(CC)c1ccc(CN2CCC(C(=O)NCc3ccc(C)cc3)CC2)cc1	9	5	-7	82*	-8	-2
C[C@H](NC(=O)C[C@H]1CC[C@@H](NC(=O)c2cccnc2)[C@@H](CO)O1)c1ccccc1	.	0	.	.	.	.
O=C(C[C@@H]1C[C@H]2c3cc(NC(=O)C4CCOCC4)ccc3O[C@H]2[C@H](CO)O1)NCc1ccccn1	.	-3	.	.	.	.
CC(C)NC(=O)N(C)C[C@@H]1Oc2cc(C#Cc3ccc(F)cc3)ccc2S(=O)(=O)N([C@H](C)CO)C[C@@H]1C	.	1	.	.	.	.
O=C(O)CSc1nnc(-c2ccncc2)n1-c1ccc(Cl)cc1	0	.	2	-18	7	1
Cc1sc2nc(CSCC(=O)N(C)CC(=O)Nc3ccc(F)cc3)[nH]c(=O)c2c1C	1	1	-1	99*	25	-2
Cc1nnc(SCc2cnc(-c3ccccc3)o2)[nH]c1=O	0	.	0	99*	2	1
C#CCOc1ccc(/C=C2/C(=O)N(c3ccc(S(N)(=O)=O)cc3)N=C2C)cc1OC	5	39*	.	.	.	6
CN1C(=O)c2cc(NC(=O)C3CCC3)ccc2OC[C@H]2O[C@@H](CC(=O)NCc3ccccc3F)CC[C@@H]21	.	-2	.	.	.	.
O=C(Nc1cc(Cl)c(O)c(Cl)c1)C1CCCO1 (centres undefined)	-2	-1	0	98*	1	0
N=c1sccn1CC(=O)Nc1ccc(S(N)(=O)=O)cc1	-2	1	0	.	-10	-2
Cc1cc(SCc2ccccc2Cl)nc(=O)[nH]1	-2	-1	-2	94*	-15	0
Cc1cc(C)c2ccc(C)[n+]([O-])c2c1O	2	.	0	-10	-18	1
CCOC(=O)/C(C#N)=C/C=C1/C=CC=CN1C	3	-5	0	95*	9	1
Oc1ccc(-c2nc3ccccc3s2)cc1	.	1	6	90*	-27	-13
CCN(CC)CCOc1cccc(C(C)C)c1	13	.	-2	-25	245	1
COc1ccc(C(=O)CSc2nnc(CNC(=O)c3ccc(S(=O)(=O)N(C)C)cc3)o2)cc1	1	1	-1	98*	-12	1
COc1ccc(C)cc1NC(=O)C1CCCN(S(=O)(=O)c2cnc[nH]2)C1 (centres undefined)	.	3	0	46	8	1
CC1CCCN(S(=O)(=O)c2cccc(-c3cn4cccnc4n3)c2)C1 (centres undefined)	-4	.	-1	48	3	1
Cc1ccc(-n2c(N)c(-c3nc4ccccc4n3C)sc2=S)cc1	-2	.	-2	10	15	-9
